# The whole screen tested about 68,000 compounds, of which about 2,700 (4%) showed an effect of 50% or more. This excerpt belongs to a sample that is enriched for strong results.
# Tested on: Plasmodium berghei
# Experiment: Screen against P. berghei liver stage (PbLuc), transformed with Luciferase, at 2uM
# Assay type: functional, HepG2
# Conditions: tested at 2 uM
row,SMILES,INHIBITION
1,CCC(O)CN1CCN(C(=O)c2cc(Cl)cc3cccnc23)CC1 (stereo not given),-28.58%
2,O[C@@H]1C[C@@H](c2nc(Cc3ccccc3)no2)N(Cc2ccc(F)cc2)C1,30.63%
3,O=C(Nc1cccc2c1CCCC2)c1cccnc1N1CCCNCC1,65.7%
4,CC(C)NC(=O)CCNC(=O)c1cc(F)ccc1NS(C)(=O)=O,-84.03%
5,CSCC(=O)N1CCCN(c2ccccc2C)CC1,2.91%
6,CCN(Cc1ccccc1)c1ncnc2c(C)nn(CC)c12,-4.77%
7,Cc1ccc(Nc2cc(N3CCN(S(C)(=O)=O)CC3)nc(C)n2)cc1,51.2%
8,Cc1cc(Cc2ccccc2F)cc(C2CCCNC2)n1 (stereo not given),4.91%
9,CC(C)c1nccn1C1CCCN(C(=O)c2ccc3c(c2)OCO3)C1 (stereo not given),4.5%
10,O=C(O)CN1CCC(F)(F)C2(CCN(c3ccccc3)C2)C1 (stereo not given),-21.78%
11,O=C(Cc1ccon1)N1CCc2cc(Br)sc2C1,-10.14%
12,CN(C)c1cc(CNC(=O)c2cc(Cl)ccn2)ccn1,49.01%
13,O=C(CCCOc1ccc(F)cc1F)N1CCCC1Cn1cccn1 (stereo not given),6.12%
14,CC(C)Cc1nc(CO)n(-c2ccc3c(c2)OCCO3)n1,31.8%
15,O=C(c1cccnc1)N1CCN(c2ccnc3ccsc23)CC1,4.52%
16,CCOc1c(Br)cc(C2c3c(n[nH]c3C)N=C3COC(=O)C32)cc1OC (stereo not given),-54.78%
17,Cc1noc(C(C)C)c1C(=O)NCCCN1CCCC1,-75.02%
18,O=C(NCc1ccco1)[C@H]1C[C@@H]2CCN(c3cccc(F)c3)C[C@H]2O1,45.28%
19,OCCOc1cc(F)ccc1NCc1cccc(F)c1F,-19.62%
20,CC(C)(C)NC(=O)c1ccn(COc2c(Cl)cccc2Cl)n1,31.42%
21,CC(C)(C)NC(=O)C1CSCN1S(=O)(=O)c1cccc(F)c1 (stereo not given),7.74%
22,Cn1cc(N2CCC(NC(=O)c3ccccc3F)C2=O)cn1 (stereo not given),63.1%
23,Cc1nnc(N2CCC(CS(N)(=O)=O)CC2)c(C#N)c1C,46.52%
24,COCCN1CCOCC12CCN(C(=O)c1ccoc1)CC2,52.62%

row,SMILES,INHIBITION
1,CN(CCCNc1cc(N2CCCC2CO)ncn1)S(C)(=O)=O (stereo not given),22.75%
2,CC(C)Cc1cc(NC(=O)c2ccc(=O)[nH]n2)n(C)n1,-19.76%
3,Cc1cnn(CC2CCCCN2C(=O)c2ccc(NC3CC3)nc2)c1 (stereo not given),14.53%
4,c1ccc(CN2CCC(CNc3ncnc4c3CCNCC4)CC2)cc1,70.58%
5,Cc1n[nH]c(C2CN(CC(=O)NCCC3=CCCCC3)CCO2)n1 (stereo not given),1.27%
6,O=C(C1CCC2(CCN(c3nncs3)CC2)CO1)N1CCCC1 (stereo not given),-38.48%
7,CCn1c(C)nnc1SCCNC(=O)c1cnc(N(C)C)nc1C,-41.73%
8,Cc1ncsc1C(=O)NC1CCN(CCC(N)=O)CC1,-7.02%
9,CCNC(=O)C1(Cc2cc(-c3ccc(C)cc3)no2)CCCN(C)C1 (stereo not given),-40.35%
10,C[C@@H]1CN(C(=O)CCc2cnn(C)c2)C[C@@]1(O)C1CCC1,11.33%
11,O=C(NCCN1CCOCC1)c1ccc(-c2ccc(F)cc2)nc1O,58.75%
12,Nc1nc2cn(C3CCCC3)c(=O)c-2c[nH]1,-33.11%
13,COCCNc1nc(C)nc2c1CCN(CC1CCC(N)CC1)CC2 (stereo not given),57.67%
14,CC(C)c1nnc2n1CCN(CC(=O)N1CCc3sccc3C1)C2,-38.92%
15,Cn1nc2c(cc1=O)CN(Cc1nnc(-c3ccco3)o1)CC2,-32.49%
16,O=C(CNC(=O)c1c(F)cccc1Cl)Nc1ccc(F)cn1,67.28%
17,Cc1noc(CCCC(=O)N2CCCCC2CNS(C)(=O)=O)n1 (stereo not given),30.58%
18,Cc1nc(NCCC23CCCN2CCC3)cc(C2CCNCC2)n1,50.61%
19,Cc1ccc2c(n1)N(CCN(C)C)CCN(C(=O)c1cccs1)C2,-29.61%
20,CC(=O)N1CCO[C@@H]2CN(S(=O)(=O)c3cccnc3)C[C@@H]2C1,-37.03%
21,O=C(NCCCOCC1CC1)Nc1cccnc1N1CCOCC1,61.57%
22,CC(C)c1cc(C(=O)N2C[C@@H]3CC[C@H]2CN(Cc2cscn2)C3)no1,22.89%
23,COc1ccc(CCNC(=O)N2CCN(C)[C@@H]3CS(=O)(=O)C[C@@H]32)cc1,43.44%
24,O=S(=O)(c1cccs1)N1CCN(Cc2nc(-c3ccco3)cs2)CC1,29.89%

row,SMILES,INHIBITION
1,Cc1ccccc1C(=O)NCCCN1CCc2ccccc2C1,-13.46%
2,COCCn1/c(=N\C(=O)CN(C)S(C)(=O)=O)sc2cc(C)ccc21,29.19%
3,CCSc1cc(C(=O)NCc2ccc(C(=O)NC)cc2)ccn1,19.48%
4,Cc1nnc(C(C)NCC2(c3c(F)cccc3F)CCCC2)o1 (stereo not given),50.9%
5,Cc1nnc(N2CC[C@H]3C[C@@H](C(=O)NC4CCCC4)O[C@H]3C2)s1,-21.74%
6,CCc1c(C)nc2ccccc2c1N1CCC(NC(C)=O)CC1,50.59%
7,CCCS(=O)(=O)c1ncc(CN2CCC(C)CC2)n1CC1CCCO1 (stereo not given),70.81%
8,CC(C(=O)N1CCC(Nc2cccnn2)CC1)n1cccn1 (stereo not given),9.17%
9,COc1nccc(N2CC[C@H](N3CCOCC3)[C@H](CCCO)C2)c1C#N,-47.16%
10,COC(=O)CC(c1cccnc1)c1oc(C)cc(=O)c1O (stereo not given),24.02%
11,Cc1ncsc1C(=O)NC1CCN(CCC(=O)Nc2ccccc2)CC1,1.02%
12,Cn1cc(C(=O)Nc2ccc(CC(=O)NC3CC3)cc2)nn1,52.85%
13,CN(C(=O)CCNC(=O)C1COc2ccccc21)c1ccccc1 (stereo not given),-0.3%
14,Cc1ccc(-c2cc(N)c(=O)n(CC(=O)NCC3CC3)n2)s1,36.17%
15,CN(C)C[C@H]1OC[C@@H]2CCN(C(=O)c3cccn3C)C[C@@H]21,8.65%
16,CSc1sc2c(O)cc(=O)[nH]c2c1C(N)=O,15.96%
17,COc1ccnc(NCc2ccccc2Cn2cccn2)n1,-136.67%
18,Cc1cc(C)c(CNC(=O)C2CCN(c3cnccn3)CC2)c(=O)[nH]1,-7.02%
19,COc1cccc(NC(=O)C(C)Cn2cc(Cl)cn2)c1 (stereo not given),36.45%
20,O=S(=O)(c1cccnc1)N1C[C@H]2CC[C@@H](C1)N(Cc1ccccn1)C2,-3.6%
21,Clc1cncc(NCc2cccc(COC3CCOCC3)c2)n1,-0.39%
22,CC(C)Nc1ncnc2c1CCN(C(=O)NCc1cccc(F)c1)CC2,-36.75%
